Data on 92 molecules can be found in PubChem BioAssay AID488896 (Broad Institute, 2010).

About 3,100 (0.97%) of roughly 320,000 compounds were called active. For the sample, actives were picked, then their nearest neighbours and some compounds at random. Unmarked numbers belong to inactive results.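 The calls were made as follows: active = mean replicate inhibition of at least 70% and a set share of replicates each scoring 70 or more; inconclusive = meets just one of the two criteria; inactive = fails both criteria.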

Chain of Scavenger receptor class B member 1 (Mus musculus) (Q61009 whole entry, looked up): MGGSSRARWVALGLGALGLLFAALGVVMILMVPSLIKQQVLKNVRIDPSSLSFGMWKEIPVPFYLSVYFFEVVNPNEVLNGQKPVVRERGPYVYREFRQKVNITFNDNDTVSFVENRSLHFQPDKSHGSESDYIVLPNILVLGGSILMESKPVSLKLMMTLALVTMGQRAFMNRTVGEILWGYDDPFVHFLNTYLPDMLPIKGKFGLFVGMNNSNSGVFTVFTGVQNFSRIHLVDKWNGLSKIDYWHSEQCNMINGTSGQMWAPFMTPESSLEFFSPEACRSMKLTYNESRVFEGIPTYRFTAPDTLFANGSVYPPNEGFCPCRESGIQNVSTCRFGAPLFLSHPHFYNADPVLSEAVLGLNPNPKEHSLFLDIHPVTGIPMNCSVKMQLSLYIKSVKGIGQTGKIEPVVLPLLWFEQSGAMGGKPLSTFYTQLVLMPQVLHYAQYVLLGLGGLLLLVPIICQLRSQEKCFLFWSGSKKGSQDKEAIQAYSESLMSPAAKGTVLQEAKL

This experiment concerns the target Scavenger receptor class B member 1 (Mus musculus) (UniProt Q61009). As to the kind of experiment: inhibitors of SR-BI mediated HDL lipid uptake, primary screen, ldlA[mSR-BI] cells, fluorescence, single point (AID 488896).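 Also: 0% = median of neutral control wells and 100% = median of positive control wells.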 As to conditions: ldlA[mSR-BI] CHO cells, DiI-HDL uptake fluorescence, 3 h; at 12.5 µM; active compounds read high.
For orientation: inhibition means the change of the read-out against control, counted positive when it falls. Take `COc1ccc2sc(-c3ccc(S(C)(=O)=O)cc3)c(-c3ccc(C(N)=O)cc3)c2c1`: the inhibition was 54.1%.

As to `COc1ccc2oc(C(=O)OCC(=O)N(CC(C)C)c3c(N)n(Cc4ccccc4)c(=O)[nH]c3=O)c(C)c2c1`, the inhibition was 71% (active).

Regarding `CCC(=O)N1CCc2cc(Br)c(S(=O)(=O)NCCN3CCCCC3CC)cc21` (configuration not stated), the inhibition is 11.6%.

Consider `C(=N\N1CCN(c2ccccn2)CC1)/C1=C(N2CCOCC2)C(=C/c2ccccc2)/CC1`, for which the inhibition is 95.8% (active).

In the case of `O=C(Nc1ccc(S(=O)(=O)N2CCOCC2)cc1)C1CCN(S(=O)(=O)c2ccc(Cl)cc2)CC1`, the inhibition was -8.47%.

Regarding `O=C(Cc1cc(=O)[nH][nH]1)N/N=C/c1ccccc1[N+](=O)[O-]`, the inhibition is -19.1%.

Turning to `CCN1C[C@@H]2[C@@H]3C(=O)N(C)C(=O)[C@@H]3[C@](C)(C1=O)N2C(=O)c1ccccc1`, the inhibition was 27.8%.

For `CCCCCCC(=O)Nc1nc(C)c(-c2csc(Nc3cc(Cl)ccc3OC)n2)s1`, the inhibition is 97.4% (active).

Take `Cc1c(NS(=O)(=O)c2cccc(C(=O)Nc3ccc(SC(F)F)cc3)c2)c(=O)n(-c2ccccc2)n1C`: the inhibition is 10.9%.

Take `Cc1ccc(/C=N/NC(=O)C2=NNC(c3ccccc3)(c3ccccc3)C2)c(O)c1`: the inhibition was 106% (active).

Take `COc1ccc(C(=O)N(C)Cc2ccc(OC)c(OC)c2OC)cc1S(=O)(=O)N1CCOCC1`: the inhibition is -8.86%.

As for `O=C(CSc1nc2ccccc2[nH]1)N/N=C/C=C\c1ccccc1[N+](=O)[O-]`, the inhibition is 4.51%.

Turning to `Cc1ccc(C(=O)O)c(NC=O)c1OCc1ccccc1`, the inhibition is -19.3%.

Regarding `O=S(=O)(O)c1cc2onnc2c2ccccc12`, the inhibition was -15.5%.

Turning to `CCC1([N+](=O)[O-])COC(c2ccc(C)cc2)OC1` (configuration not stated), the inhibition was -12.8%.

Consider `O=C(O)C(c1cccs1)C1(O)CCCCC1` (configuration not stated), for which the inhibition is -15.2%.

For `CCOc1ccc(-n2c(O)c(/C=N/Nc3nc(C)cc(C)n3)c3ccccc3c2=O)cc1`, the inhibition was 34.2%.

Turning to `CN(CCc1ccccc1)C(=O)c1cccc(NC(=O)Cc2cccc(NC(=O)C3CCCN(C(=O)C4CCC4)C3)c2)c1` (configuration not stated), the inhibition was 26.9%.

Take `O=C(N/N=C/c1cccnc1)c1cc2ccccc2cc1O`: the inhibition was 25.7%.

Take `C#CCOCCOCCOCCNc1nc(N2CCN(C(=O)Cn3cc(CCO)nn3)CC2)nc(N2CCN(C(=O)Cn3cc(CCCN=C(N)N)nn3)CC2)n1`: the inhibition was -17.5%.

Turning to `Cn1c(N)cc(=O)n(C)c1=S`, the inhibition was -17.8%.

On to `CCCCC(=O)Nc1ccc(C(=O)Nc2cc(C(F)(F)F)ccc2Cl)cc1`, for which the inhibition is 67.9%.

As to `O=C(O)c1ccc(S(=O)(=O)c2ccccc2)s1`, the inhibition is -1.03%.

Regarding `O=C(NOCc1ccccc1)c1cccc([N+](=O)[O-])c1`, the inhibition was -13.8%.

As to `CN(C(=O)COc1ccccc1)c1nnc(-c2ccncc2)s1`, the inhibition was 70.2% (active).

For the molecule `CCCCCC(=O)NC(=S)NNC(=O)c1ccc([N+](=O)[O-])cc1`, the inhibition is 11.5%.

For `N#CC1=C(N)Oc2cc(N)ccc2C1c1ccccc1` (configuration not stated), the inhibition was -23.9%.

As to `COC1=NC2=NCCN2C(OC)=N1`, the inhibition is -7.98%.

In the case of `Cc1cn(C2CC(O)C(CO)O2)c(=O)n(CCCc2ccccc2)c1=O` (configuration not stated), the inhibition is 2.76%.

In the case of `Cc1ccc(Nc2c(O)nc[nH]c2=O)cc1C`, the inhibition is 4.84%.

As for `COc1ccc(OC)c(-c2csc(NC(=O)COC(=O)C3CC3)n2)c1`, the inhibition was 29.7%.

For the molecule `COC(=O)CCc1sc(Nc2ccc(Br)cc2)nc1-c1ccc(OC)cc1`, the inhibition was 87.4% (active).

For `CCCCN1CC(COCc2ccccc2)OCCS1(=O)=O` (configuration not stated), the inhibition was -17.3%.

As for `CC(=O)N1CCN(C(=O)Nc2cccc(C(F)(F)F)c2)CC1`, the inhibition was -9.59%.

In the case of `CCOc1cc(CN2CCN(C(=O)CC(C)C)CC2)ccc1OC`, the inhibition is 1.83%.

As for `O=C(CC(=O)c1cccnc1)c1ccccc1`, the inhibition was 1.21%.

As for `C/C(CC(=O)NC(C)c1ccccc1)=N\NC(N)=S` (configuration not stated), the inhibition was 86.3% (active).

As to `COc1ccc(/C=C2\SC(=N)N(c3ccc(F)cc3)C2=O)cc1`, the inhibition is 13.3%.

`NS(=O)(=O)c1cccc(NC(=O)CSc2nc3ccccc3n2-c2ccccc2)c1`: the inhibition was 23.7%.

In the case of `Nc1ncnc2c1cnn2C1CC(O)C(CO)O1` (configuration not stated), the inhibition is -3.29%.

Turning to `CN(C(=O)c1cccc(NC(=O)Cc2ccc(NC(=O)C3CCN(C(=O)C4CCCCC4)CC3)cc2)c1)C1CCC1`, the inhibition was 28.2%.

Regarding `COc1ccc2nc(N3C(=O)C(O)=C(C(=O)c4ccco4)C3c3ccco3)sc2c1` (configuration not stated), the inhibition is -2.11%.

On to `Cc1cc([N+](=O)[O-])ccc1NC(=O)c1ccc(NC(=O)C(C)C)cc1`, for which the inhibition is 74.9% (active).

Consider `C(=N\Nc1ccc2ccccc2n1)/c1ccc2c(c1)OCO2`, for which the inhibition is 7.43%.

For `CCOc1ccc(N/C=C/C(=O)c2ccccc2)cc1`, the inhibition is -1.21%.

Turning to `COc1cccc(C(=O)N/N=C(\C)c2cccc(NC(=O)c3ccc(F)cc3)c2)c1OC`, the inhibition is 61%.

`CCc1c(Nc2ccccc2Cl)nc(N)[nH]c1=O`: the inhibition was -15.3%.

Regarding `CC(C)CC(=O)N1CCN(Cc2cccc(Cl)c2)CC1`, the inhibition is -7.62%.

In the case of `Cc1ccc(S(=O)(=O)N2CCN(C(=O)COC(=O)c3c(C)cc(C)cc3C)CC2)c(C)c1`, the inhibition was 20.4%.

In the case of `CCOC(=O)/C(=C\c1ccc([N+](=O)[O-])cc1)C(=O)c1cc(C(C)=O)c(Nc2ccccc2)s1`, the inhibition is 80.9% (active).

As for `COc1ccc(C(=O)Nc2nc(-c3ccc(OC)cc3)c(-c3ccc([N+](=O)[O-])cc3)s2)cc1`, the inhibition was 32.2%.

Consider `N#CC(Cc1cc2ccccc2n1S(=O)(=O)c1ccccc1)OCc1ccccc1` (configuration not stated), for which the inhibition is 4.98%.

On to `CCOc1cc(N2CCOCC2)c(OCC)cc1NC(=O)COc1cccc(Cl)c1`, for which the inhibition is 74.8% (active).

Regarding `CC(=O)OCC1(O)CC23CCC4c5ccoc5CCC4(C)C2CCC1C3` (configuration not stated), the inhibition is 30.4%.

`CCCCN(C(=O)c1cccc(N2C(=O)c3ccccc3C2=O)c1)c1c(N)n(CCCC)c(=O)[nH]c1=O`: the inhibition was 9.37%.

As for `CN(C)c1ccc(C2N(C)C(=O)c3ccccc3N2C)cc1` (configuration not stated), the inhibition is -4.86%.

For the molecule `CC1=NN(C(=O)c2ccccc2Br)C(O)(c2cccnc2)C1` (configuration not stated), the inhibition is -13.8%.

Turning to `C[C@@H]1ON(C)[C@H]2C[C@H]3c4cc(N5CCN(C)CC5)ccc4CCN3C(=O)[C@@H]12`, the inhibition was -19.4%.

For `COc1ccc(-c2c(C)cc3oc(=O)cc(-c4ccccc4)c3c2C)cc1F`, the inhibition was 68.3%.

As to `COc1ccc(NC(=O)CCC(=O)Nc2cc(OC)c(NC(=O)c3ccco3)cc2OC)c(OC)c1`, the inhibition is 58.1%.

Turning to `Cc1cccc(-c2nc(Nc3ccc(O)cc3)c3ccccc3n2)c1`, the inhibition was 74.9% (active).

`COc1ccc(/C=N/N=C2/C(=O)Nc3ccccc32)cc1O`: the inhibition is -2.91%.

Regarding `O=C(COC(=O)c1ccc(O)cc1O)NC(=O)c1ccccc1`, the inhibition was -38.7%.

With `COc1cc2c(cc1OC)C(Cc1cc(OC)c(OC)cc1[N+](=O)[O-])=NCC2`, the inhibition was -13%.

For `O=c1c2ccccc2ncn1CCc1ccncc1`, the inhibition was -5.47%.

As to `Cc1cc(C)cc(OCC(=O)NC(C)c2ccccc2)c1` (configuration not stated), the inhibition is -23.6%.

As to `CC(=O)c1ccc(NC(=O)C(C)OC(=O)c2ccc(NS(=O)(=O)c3ccc4[nH]c(=O)[nH]c4c3)cc2)cc1` (configuration not stated), the inhibition was 18.7%.

`COC(=O)Cc1c(-c2[nH]c3ccccc3c2CC(=O)OC)[nH]c2ccccc12`: the inhibition was 37.9%.

For `O=C(COC(=O)c1cc(S(=O)(=O)N2CCCCC2)ccc1Cl)NCc1ccco1`, the inhibition is 17.2%.

On to `COc1cc(NC(=O)COc2ccccc2Cl)ccc1NC(=O)C(C)C`, for which the inhibition was 49.8%.

Regarding `O=S1(=O)CCOC[C@H](Cc2ccccc2)N1Cc1ccccc1Br`, the inhibition was -16.4%.

As to `CC(C)Cc1nnc(N)s1`, the inhibition is -10.1%.

Consider `CC(=O)N1CCN(C(=O)c2cc(-c3ccc(Cl)s3)nc3ccccc23)CC1`, for which the inhibition is 33.7%.

Consider `O=C1c2ccccc2C(=O)N1CCCCCCN1C(=O)c2ccccc2C1=O`, for which the inhibition was 7.39%.

For `O=C1C(Cl)=C(Oc2ccccc2)C(=O)c2ccccc21`, the inhibition is 13.1%.

As to `CC(=O)c1cccc(-c2ccc(CN3C(CC(C)C)C(=O)N(Cc4cn(CC5CCCCC5)nn4)CCS3(=O)=O)cc2)c1` (configuration not stated), the inhibition was 48.8%.

Turning to `NC(=O)C1(Nc2ccc(-c3ccccc3)cc2)CCCC1`, the inhibition was 1.01%.

As to `CC1(C)N=C(N)NC(Nc2ccc(Cl)cc2)=N1`, the inhibition was -10.1%.

As for `O=C(Nc1ccc(F)cc1)N1CCN(c2ccc(F)cc2)CC1`, the inhibition was -29.4%.

`C=C(C)CNc1cc(S(=O)(=O)N2CCOCC2)ccc1Oc1ccccc1`: the inhibition was 10.5%.

For the molecule `CCCCN1C(=O)/C(=C/C=C2/C=Cc3ccccc3N2CC)SC1=S`, the inhibition is 146% (active).

In the case of `Cc1ccc(OCC(=O)NC(C)c2ccccc2)cc1C` (configuration not stated), the inhibition was 0.888%.

With `CCOc1ccc(N/C=C/C(=O)c2cc(OC)c(OC)c(OC)c2)cc1`, the inhibition is 78.7% (active).

For the molecule `O=C1CC[C@@H]2CC3(C[C@@H]4CCN1[C@H]24)Nc1cc([N+](=O)[O-])ccc1NC3=NC1CCCCC1` (some centres not stated), the inhibition is 1.95%.

As to `Cc1ccc(OC(=O)CCC(=O)Nc2ccc(Br)cc2)cc1`, the inhibition was -15.2%.

In the case of `Cc1ccc(C)c(OCC(=O)N2CCN(C(=O)c3ccco3)CC2)c1`, the inhibition is -10.6%.

Turning to `COc1ccc(Br)cc1C(=O)Nc1cccc(C)c1C`, the inhibition is 76.2% (active).

In the case of `CN=c1scc(-c2cc(OC)ccc2OC)n1/N=C/c1c(C)[nH]c2ccccc12`, the inhibition was 77.2% (active).

For `COc1ccc(OC)c(Nc2nc(-c3ccc(O)c(O)c3)cs2)c1`, the inhibition was 108% (active).

Turning to `CC(=O)OC1CCC2C3CCC4=C(CC(F)C(=O)C4)C3CCC12C` (configuration not stated), the inhibition was 3.99%.

`COc1ccc(CNC2CCCCC2)cc1`: the inhibition is -32.1%.

With `O=C(COc1ccc(/C=N/NC(=O)c2ccc(O)cc2)cc1)Nc1ccc([N+](=O)[O-])cc1`, the inhibition was 24.6%.
